# Laboratory results reported in PubChem BioAssay AID1347417 (National Center for Advancing Translational Sciences (NCATS), 2020).
# Screen size: about 120,000 compounds; about 5,300 (4.4%) were called active. About 22% were inconclusive and are not listed. This is one part of a sample in which actives are shown more often than they occur. Values without a mark were called inactive. Calls follow the shape of the dose curve; as a rule, active = well fitted inhibition curve with a large enough effect; inconclusive = small, poorly fitted or top-dose-only effect; inactive = no such curve, though single readings can be large or run the other way.
# Experiment: qHTS Primary assay for Inhibitors of Plasmodium falciparum Dd2 growth in vitro; also: nearly all actives have a fitted effect of over 65% in size;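 as to activity, negative = inhibition: plate controls were DMSO vehicle for no effect and reference drug for full effect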
# Conditions: P. falciparum Dd2 growth, SYBR Green, 72 h; series mostly up to 28.9 µM; activity, negative = inhibition: at the top concentration
# In short: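 Readout: SYBR Green fluorescence, 485 nm excitation, 535 nm emission, after ~16 h lysis at 37C. Before that, Dd2-infected red cells (2.5% hematocrit) grew 72 h with compound, 29 uM top final concentration.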
# Potency is read from the fitted curve at half-maximal effect.
SMILES,Potency,outcome,"activity, negative = inhibition"
COc1ccccc1-c1ccc(C(=O)O)cc1,–,inactive [at 44.1 µM],–
COc1ccc(CN2CCC3(CC2)Cc2ccccc2CNC3=O)cn1,–,inactive,–
CN[C@@H](CC(C)C)C(=O)N[C@@H]1C=C(C(=O)N[C@@H](Cc2ccc(O)cc2)C(N)=O)C[C@@H](O)[C@@H]1O,–,–,0.132%
O=C(c1cccc(F)c1)N1CCOC[C@H](Oc2ccc(C(F)(F)F)cc2)C1,–,inactive [at 44.1 µM],–
CCOc1ccccc1C(=O)N1CCC(Oc2ncccc2C(=O)N(C)C)C1 (centres undefined),–,inactive,–
O=C(CCc1conc1-c1ccccc1)NCc1ccco1,–,–,8.66%
COc1cc(OC)c(NC(=O)Cn2ccn3nc(-c4ccccc4)c(CO)c3c2=O)cc1Cl,–,inactive,–
COc1ccc2c(CNCCc3ccccc3C)c(C(=O)O)n(Cc3ccccc3C)c2c1,–,–,54.4% [at 5.79 µM]
O=C1COc2ccc(-c3cncnc3)nc2CN1Cc1ccc(F)cc1,–,inactive [at 44.1 µM],–
COc1ccc(-n2c(=O)c3ccccc3n(Cc3ccccc3Cl)c2=O)cc1,–,–,10.2%
NS(=O)(=O)c1ccc2nc(NC(=O)COc3ccccc3)sc2c1,–,–,7.06%
COc1ccc2[nH]c(=O)c(CCC(=O)NCC(N)=O)cc2c1,–,–,-22%
COc1ccc(-c2nc(C3CC3)nc3c2CCN(C(=O)c2ccc(C(F)(F)F)cc2)CC3)cc1,5.01 µM (active),–,–
CC(C)c1nc2c(c(-c3ccc(O)cc3)n1)CN(C(=O)Nc1ccccc1)CC2,–,inactive,–
O=C(NCCC1CCN(C(=O)Nc2cc(F)ccc2F)CC1)c1cc(F)ccc1F,–,–,-15.6%
O=C(NC1CCCC1)N1CC2CC(C1)[C@H]1CCCC(=O)N1C2 (some centres undefined),–,–,6.81%
CC1=C[C@@H](CNC(=O)CCC(=O)O)[C@H](C(C)C)C[C@H]1Cc1nc2ccccc2n1C,–,inactive [at 44.1 µM],–
CC(=O)NC[C@@H]1C=C(C)[C@H](CC(=O)N2CCCC2)C[C@H]1C(C)C,–,inactive [at 44.1 µM],–
Cc1noc(C)c1[S+](=O)([O-])N1CCCCC12Cc1ccccc1NC2=O (centres undefined),–,inactive,–
COc1ccccc1-c1cc(C(F)(F)F)nc(S(=O)(=O)CCCC(=O)Nc2ccc(F)cc2F)n1,8.91 µM (active),–,–
CCOc1ccc(C2C(C(=O)Nc3ccc(Cl)cc3)=C(C)Nc3nc(C(F)(F)F)nn32)cc1 (centres undefined),2.82 µM (active),–,–
O=C1CC(c2noc(-c3ccc(F)c(Cl)c3)n2)CN1c1ccc(F)cc1 (centres undefined),–,–,28.5%
Cc1noc(C)c1-c1cc(-c2ccccc2Oc2ccccc2)cn2cncc12,5.62 µM (active),–,–
CCOc1ccc(C(=O)c2cn(Cc3ccccc3OC)c3ccc(F)cc3c2=O)cc1,10 µM (active),–,–

SMILES,Potency,outcome,"activity, negative = inhibition"
COc1ccccc1Nc1c2c(nc3ccc(NC(=O)/C=C/c4cc(OC)c(OC)c(OC)c4)cc13)CCCC2,3.98 µM (active),–,–
COc1ccc(Cl)cc1NC(=O)CSc1nc(=O)[nH]c2c1CCCC2,–,inactive,–
O=C([C@@H]1C[C@H](Oc2ccccc2)CN1C(=O)NC1CCCCC1)N1CCCC1,–,–,-1.4%
COCc1nnc(NC(=O)C2c3ccccc3C(=O)N(C3CCCC3)C23CCCC3)s1 (centres undefined),7.94 µM (active),–,–
O=C(NCCCN1CCOCC1)C1CCN(C(=O)N2CC3CC(C2)[C@H]2CCCC(=O)N2C3)CC1 (some centres undefined),–,–,-15.4%
Cc1cc(C)cc(NC(c2nnc(-c3cccc(F)c3)o2)c2ccc(F)cc2Cl)c1 (centres undefined),3.55 µM (active),–,–
O=C(c1n[nH]c(=O)c2ccccc12)N1CC2CC(C1)[C@H]1CCCC(=O)N1C2 (some centres undefined),–,–,-6.17%
COc1ccc(Cl)cc1NC(=O)c1sc2nc3c(cc2c1N)CN(C)CC3,–,inactive,–
O=C(Cc1cccs1)N1CCCCCC1c1nc(C2CC2)no1 (centres undefined),–,inactive,–
Cc1cccc(C(=O)NCCC2CCN(C(=O)Nc3ccc(F)cc3F)CC2)c1,–,–,-17.7%
COc1ccc(NC(=O)c2ccc3c(c2)N(S(C)(=O)=O)CC3)cc1OC,–,–,-0.286%
CCN1c2cc(C(=O)NC3CCN(Cc4ccccc4)CC3)ccc2C(=O)N2CCCCC21 (centres undefined),7.94 µM (active),–,–
Cc1ccc(OCCSc2nc3ccc(NC(=O)COc4ccc(C)cc4)cc3s2)cc1,–,–,5.02%
N#Cc1ccc(OCC2CN(Cc3c[nH]c4ccccc34)C(=O)c3c(ccnc3-c3ccc(OCC(=O)O)cc3)O2)cc1 (centres undefined),–,–,-0.811%
OC1(CN2CCC(CCn3cccn3)CC2)CNCCOC1 (centres undefined),–,–,-13.6%
COc1ccc(-c2cnc3n2CC(C(=O)NCCCN2CCCC2=O)CC3)cc1 (centres undefined),–,–,-11.1%
CCOC(=O)N1CCc2c(sc(NCc3cccc(F)c3)c2C(=O)Nc2ccccc2OCC)C1,4.47 µM (active),–,–
COc1ccc(-c2nc(C3CC3)nc3c2CCN([S+](=O)([O-])c2ccccc2)CC3)cc1,7.94 µM (active),–,–
COc1ccccc1N1CCN(CCCNC(=O)c2cnn(-c3ccccc3Cl)c2C2CCN(C(=O)OC(C)(C)C)CC2)CC1,1.41 µM (active),–,–
COCCC1(NS(C)(=O)=O)CCN(C(=O)c2ccc(C#N)cc2)CC1,–,–,-5.57%
COc1cccc(NC(=O)c2cnc3n[nH]c(-c4ccc(OC)cc4C)c3n2)c1,–,–,-24.7% [at 44.1 µM]
CS(=O)(=O)Cc1ccc(-c2cccc(OCc3ccccc3F)c2)nc1,–,–,15.8%
O=C(COc1ccccc1)N[C@H]1[C@H](O)[C@H](O)C[C@@H]1c1ccc(C(F)(F)F)cc1,–,inactive,–
CCOc1ccc(CNC(=O)c2ccc3nc(CC)c(CC)nc3c2)cc1OC,–,–,16.7%

SMILES,Potency,outcome,"activity, negative = inhibition"
CC(C)(C)CC(=O)N1CC[C@@H](CC(=O)O)[C@@H](CCN2CCN(c3ccc(F)cc3)CC2)C1,–,inactive,–
COc1ccc2cc(C(=O)N3C[C@@H](Oc4ccccc4)C[C@H]3C(=O)N3CCOCC3)[nH]c2c1,–,–,-1.38%
O=C(c1ccccn1)N1CCC2(CNS(=O)(=O)c3cnccc3O2)C1 (centres undefined),–,–,2.82%
COc1cccc([S+](=O)([O-])N2CCCC3(CC(c4cccc(C(F)(F)F)c4)=NO3)C2)c1 (centres undefined),–,–,1.81%
COc1ccc(C2c3c(oc4ccccc4c3=O)C(=O)N2Cc2ccc3c(c2)OCO3)cc1 (centres undefined),–,–,7.74%
O=[S+]([O-])(c1ccc(Br)cc1)c1nnn2c1nc(NC1CC1)c1ccccc12,–,–,-7.76%
O=C(NCCc1ccccc1)N1CCCCCC1CN1CCOCC1 (centres undefined),7.94 µM (active),–,–
COc1ccccc1N1CCN(C(=O)c2ccccc2-c2ncc[nH]2)CC1=O,–,–,5.23%
Cc1nn2c(c1-c1ccccc1Oc1ccccc1)N(C(=O)C(C)C)CCC2,10 µM (active),–,–
O=C(Nc1cccnc1)N[C@@H]1C[C@H](CO)[C@@H](O)[C@H]1O,–,–,15.7% [at 44.1 µM]
CN(C)C(=O)c1cccnc1N1CC2CC(C1)[C@H]1CCCC(=O)N1C2 (some centres undefined),–,–,-8.74%
CCC(C(=O)NCCn1ccn2nc(-c3ccc(F)cc3)cc2c1=O)c1ccccc1 (centres undefined),–,inactive,–
Cc1nn2c(c1-c1ccccc1N1CCCC1)N(C(=O)c1ccn(C)n1)CCC2,–,inactive [at 44.1 µM],–
CCCNc1cc(N2CCC(CCC(=O)Nc3ccc(C)cc3)CC2)ncn1,12.6 µM (active),–,–
CCOC(=O)c1c(C)[nH]c(C)c1S(=O)(=O)N1CCC(C(=O)Nc2ccc(C)c(Cl)c2)CC1,–,–,6.26%
Fc1ccc(-c2cc(NC3CCCC3)nc3[nH]ccc23)nc1,–,inactive,–
CC(=O)NCCc1ncc(C)n1C1CCCCC1,–,–,-23.6%
CN1c2cc(C(=O)Nc3ccc(F)c(F)c3)ccc2C(=O)N2CCCCCC21 (centres undefined),–,–,-20.7%
COc1cccc(CC(=O)N2CCC(N3C(=O)CCC3C(=O)NCc3ccccc3)CC2)c1 (centres undefined),–,–,13.2%
O=C1NC(=NC2CCCCC2)C2(CCCN(S(=O)(=O)c3cccs3)C2)N1c1cc(F)cc(F)c1 (centres undefined),–,–,-26.6%
O=C(c1cccc(OC2CN(Cc3nccs3)C2)c1)N1CCOCC1,2.51 µM (active),–,–
COC(=O)c1ccc(NC(=O)c2cc(S(=O)(=O)N3CCC(C)CC3)cn2C)cc1,–,–,13.3%
CC(=O)N1CCN(c2ccc3nnc(-c4ccc(C)cn4)n3n2)CC1,–,–,-4.27% [at 44.1 µM]
c1ccc(-c2nnc(CN3CCN(c4cnccn4)CC3)o2)cc1,–,–,-2.37%

SMILES,Potency,outcome,"activity, negative = inhibition"
CCCNC(=O)c1ccc2c(c1)ncn2-c1ccc(C)cc1C,11.2 µM (active),–,–
Cc1noc2c(-c3cccc(CO)c3)cc(-c3ccccc3)nc12,–,inactive,–
COC(=O)c1ccc(NC(=O)CCc2c(C)nc3c(c(C)nn3-c3ccc(C)cc3)c2C)cc1,6.31 µM (active),–,–
COc1ccc(NC(=O)Cn2cc(C(=O)c3ccncc3)c(=O)c3cc(C)ccc32)cc1Cl,–,inactive,–
CC(C)(O)CCc1ccc(C(=O)N2CCOc3ccc(Cl)cc3C2)cc1,–,–,-18.6%
COCCN1CCC(N2CCN(C(=O)c3cc(F)cc(F)c3)CC2)C1=O (centres undefined),–,–,5.06%
O=C(c1ccccc1)N1Cc2ccccc2NC(=O)C12CCNCC2,–,–,11.4%
CCN1c2cc(C(=O)NCc3ccc(OC)cc3OC)ccc2C(=O)N2CCCCCC21 (centres undefined),4.47 µM (active),–,–
CC(C)c1noc(-c2cccn3c(CNC(=O)c4ccc(C(C)(C)C)cc4)nnc23)n1,–,–,-0.267%
Cc1ccc2oc(C(=O)N(C)CCc3ccccc3)c(C)c2c1,–,–,6.68%
CN(C)C(=O)c1nc(-c2ccc(Cl)cc2Cl)c2cnccn12,10 µM (active),–,–
O=C(NCC1CC1)C1CCCN(C2CCN(Cc3ccncc3)CC2)C1 (centres undefined),–,inactive,–
Cc1ccc(NC(=O)CC2=C3CCCCC3NC2=O)cc1 (centres undefined),–,–,0.61%
Cc1nn(CC(=O)O)c(=O)c2nc(C(C)C)sc12,–,–,37%
O=C1OCC2(CCN(Cc3ccc(F)c(Cl)c3)C2)N1Cc1ccccn1 (centres undefined),–,inactive,–
Cc1ccc(NC(=O)N2CC3CC(C2)[C@H]2CCCC(=O)N2C3)cc1F (some centres undefined),–,–,-17.8%
COc1cc2[nH]c(=O)n(Cc3ccc(C(=O)NCc4ccc(C)cc4)cc3)c(=O)c2cc1OC,–,inactive,–
Cc1c(C(=O)N(C)C)sc2c1c(=O)n(-c1ccc(F)cc1)c(=O)n2CC(=O)N(C)c1ccccc1,–,–,62.2%
Cc1nn(-c2ccccc2)c(C)c1CN1CCCC12Cc1ccccc1CNC2=O (centres undefined),2.24 µM (active),–,–
O=C1NCc2ccccc2CC12CCCN(CC1CCCCC1)C2 (centres undefined),–,–,-23%
Cc1ccc(NC(=O)N2CCc3[nH]c4ccc(F)cc4c3C2)cc1,–,–,-6.6%
CC(C)c1noc(-c2cn(C3CCN(C(=O)COc4ccccc4)C3)nn2)n1 (centres undefined),–,–,-11.6%
